In the supplement of paper PMC6555819:

Experiments:
Experiment in all cases: PBM binding z-score (relative to random genomic background probes); higher = stronger binding; sequences stand for … in GC…GCGATTGACAGCGTAGAATGAAGG
[1] = tested on: RARb homodimer (NR concentration 270 nM)
Outline: (§1)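 Custom Agilent 4×180K protein-binding microarrays carried double-stranded probes, each with a 34-nt variable region. These regions held direct-repeat seeds, single-nucleotide variants, half-site ablations and random human genomic background sequences. Ligand-free nuclear receptor dimers were incubated on the arrays for 1 h, antibodies against each partner (one per run) detected binding, and scanned fluorescence was regression-normalized. Binding z-scores take the random background probes as reference.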

[2] = tested on: RARg:RXRa (NR concentration 270 nM, RXRa partner concentration 90 nM)
Outline: as §1

[3] = tested on: RARg homodimer (NR concentration 270 nM)
Outline: as §1

[4] = tested on: RXRa DBDmut IVT, anti-RXR (DBD mutation: RXRa K156A/R161A, NR concentration 90 nM)
Outline: as §1

[5] = tested on: RXRa homodimer (NR concentration 180 nM)
Outline: as §1

[6] = tested on: THRa:RXRa (NR concentration 90 nM, RXRa partner concentration 90 nM)
Outline: as §1

[7] = tested on: THRa homodimer (NR concentration 90 nM)
Outline: as §1

[8] = tested on: VDR homodimer (NR concentration 270 nM)
Outline: as §1

Sequence	PBM binding z-score [1]	PBM binding z-score [2]	PBM binding z-score [3]	PBM binding z-score [4]	PBM binding z-score [5]	PBM binding z-score [6]	PBM binding z-score [7]	PBM binding z-score [8]
CCTACTGGGCCATTCAGAGGTCATTGATCATATG	3.93	4.35	2.99	1.44	3.55	3.14	1.18	3.37
CTATGTATGTTAAGGGGGTCATTCAGTTTGAAAG	3.92	4.71	3.61	3.03	5.44	3.91	2.88	6.32
CGAACTAGCTCACCAGGACAGTGAAGAGGTTGGA	0.0882	-0.448	-0.336	0.0205	-0.153	0.96	0.613	-0.481
AAATGTAGGTTAAGGGTCATTCAGGTTGGTTCGC	3.78	4.73	3.54	2.32	5.91	3.57	1.64	4.26
CCGAGTAGGTTACGAGGGGGCACTCAGTGCGAAT	2.29	3.19	2.39	0.868	2.17	3.74	0.205	2.68
CGAACTAGGTGAAAGGACAGTGAAAGGCGACGTA	1.15	0.833	1.07	-0.365	0.373	0.672	-0.413	-0.349
ATATGTAGGTTAGCTGGAGTCATTCAGACTAGGC	0.259	0.523	0.683	-0.228	0.583	0.807	-0.355	-0.00881
CGAACTAGGTCCAAGGACAGTGAAAGGCGACGTA	0.38	0.00598	0.386	0.946	0.00981	1.39	0.672	-0.041
ATATGTAGGATATCGGGTCATTCAGTTTGCGCAT	2.18	1.75	1.44	1.12	2.23	3.15	2.18	2.6
GGAACTAGGGCAAAGTTGATAGCATCTGTCGACG	0.866	1.07	1.15	0.644	0.592	0.234	-0.621	-0.235
CGAACTAGGTCATAGGACAGTGAAAGGCGACGTA	2.66	3.62	3.88	1.21	3.11	2.64	0.357	0.417
CGAACTAGTTCAAAGGACAGTGAAAGGCGACGTA	1.43	1.25	1.73	2.02	0.848	0.426	-0.6	0.808
CTATGTAGGTTAAGGGGTTCATTCAGTTTGAAAG	1.75	1.88	1.04	2.79	2.55	1.92	0.473	7.01
TCGAGTAGGTTACGGGGGCATTCAGGGATGAAGA	2.45	3.55	2.61	1.79	2.77	3.81	1.25	2.57
CTATGTAGGTTAAGGGGGACATTCAGTTTGAAAG	1.99	1.81	1.7	1.47	1.39	2.23	1.37	2.64
CGTCCAAGGTCAGATAGGTCAGTGAATGCCGAGT	4.84	5.45	6.04	3.06	4.4	3.73	1.92	3.28
CCTACTGGGCCAAAGGTCATAGATTCCAATGCTC	4.32	5.69	4.78	1.1	6.28	3.22	0.866	2.27
AGAATGAGGTTATACGTAGGTCAGGGAAGAAAGT	3.18	6.03	2.35	1.74	3.96	3.74	1.44	1.87
CAAACTAGGTCAAAGGACAGTGAAAGGCGACGTA	2.87	3.97	4.47	1.68	2.86	2.78	0.733	0.509

Sequence	PBM binding z-score [1]	PBM binding z-score [2]	PBM binding z-score [3]	PBM binding z-score [4]	PBM binding z-score [5]	PBM binding z-score [6]	PBM binding z-score [7]	PBM binding z-score [8]
CCAAGTAGGTTACGAGGGGGCATTCAGTGCGAAT	2.46	3.53	3.14	1.89	2.52	3.6	0.736	3.82
CGTGCAAGGTCAGAGAGGTCAGTGAATGCCGAGT	5.37	6.33	7.25	3.07	5.82	4.31	2.54	5.99
ATATGTAGGTTAGTGTCATTCAGAAAGTAGGGAA	1.31	1.14	1.06	0.868	0.992	0.837	0.558	0.794
AATACAGGGTCACTAGGTCAGAGTAGGTACGAAT	4.58	6.39	6.22	2.99	6.66	3.92	2.23	3.55
CCTGCTAGTTCAATGGTCAGCTAAAGCAGCTCGC	1.18	0.412	0.679	2.42	0.154	0.222	-0.395	0.706
AGTCAAAGTTCAGGACGAGATAACGTAAAGCACG	2.69	3.84	4.59	2.82	2.8	1.76	0.431	1.95
CTAAGTAGGTTAAGGGGGTCATTCAGTTTGAAAG	3.97	4.97	4.03	2.69	5.62	3.64	2.28	6.08
AGTAAAAGTTCACTAGGTAACGTAAGATTCAGCT	3.39	4.08	4.93	4.22	3.39	1.8	0.341	3.76
CTATGTAGGTTCAGGGGGTCATTCAGTTTGAAAG	3.91	5.72	3.84	3.68	7.14	3.7	2.11	6.83
CTATGTAGGTTATGGGGGTCATTCAGTTTGAAAG	4.1	5.57	4.08	2.33	6.38	3.9	2.67	6.69
CCCACTGGGGCAAAGGTTACCATACTCAGTACGA	2.15	3.57	1.81	-0.648	3.57	1.8	-0.0576	0.129
CCTACTGGGCGAAGGTCATTGATCAGTCAAAGCA	3.08	3.7	2.52	0.409	2.97	2.2	-0.298	1.33
GCTTCCGGGTCAAAGGTTATAGCATGAATAGAAT	2.99	6.81	4.53	2.8	9.29	4.61	1.46	2.25
CGAACTAGGTCGAAGGACAGTGAAAGGCGACGTA	0.802	0.619	1.1	0.469	0.475	0.508	-0.399	-0.311
CGTCCAAGGTCAGCAGGTCACTGAAAGCGACGTG	5.25	7.24	7.65	2.86	6.51	4.32	2.37	1.88
CCTACTGGGCCATTGAGAGGTCATTGATCATATG	3.78	4	2.63	0.642	3.13	3.06	1.26	3.78
TCGAATAGGTTACGGGGGCATTCAGGGATGAAGA	2.78	4.18	3.02	2.78	3.99	4.29	1.9	3.3
CGAACTAGGTCCCCAGGACAGTGAAGAGGTTGGA	-0.127	-0.281	-0.0988	-0.51	-0.31	0.965	0.258	-0.533
CCGAGTATGTTACGAGGGGGCATTCAGTGCGAAT	1.63	1.76	1.26	2.1	1.31	2.31	0.458	3.74

Sequence	PBM binding z-score [1]	PBM binding z-score [2]	PBM binding z-score [3]	PBM binding z-score [4]	PBM binding z-score [5]	PBM binding z-score [6]	PBM binding z-score [7]	PBM binding z-score [8]
CGTCGGAGGACAGAAGGTCAGAGCTGTCCGCTTT	3.36	3.56	3.38	0.338	1.83	2.08	-0.192	0.136
AGTCAAATTTCACTAGGTAACGTAAGATTCAGCT	0.0165	-0.19	0.218	0.395	-0.206	0.638	0.471	0.31
CCTACTGGGCCAAAAATGTCATTGATGCCGATAA	-0.0192	-0.247	0.087	-0.297	-0.234	-0.288	-0.816	-0.383
ACTTACGGGTCAACGGGGTTATAGCACGCGTATA	3.81	5.9	5.07	2.6	6.78	4.23	1.08	3.81
CCGAGTAGGTTACGAGGGTGCATTCAGTGCGAAT	0.573	0.908	0.734	0.804	1.18	1.71	-0.985	3.12
ATCGAAAGGTCGTGACGTGAGTATACAGAAAGGC	2.18	4.37	3.53	0.904	4.94	2.15	-0.269	0.662
CATACAGGGTCATCTAGGCCAGAGTAGGGACGGC	3.37	5.16	4.85	3.17	5.72	3.6	1.37	3.3
CGTCAAAGTTCTAGGTAACGTAACAGAAAGCAGC	-0.287	0.0968	0.323	0.31	0.135	0.719	0.349	-0.0157
CGAACTAGGTCACCAGGACAGTGAAGAGGTTGGA	3.32	4.52	5.42	1.45	3.39	3.28	1.95	0.49
GCTTACGGGTGAAAGGTTATAGCATGAATAGAAT	1.48	3.01	1.34	0.431	4.95	2.2	0.0422	-0.0188
CAAAGTAGGTCAAGGTCAAAGTCGGTTTGTGCCA	5.16	6.15	6.56	3.29	6	4.22	3.66	4.44
TCTGCTAGGTCAGTTGGGCAGCTAACGAGCTGCC	1.91	2.37	3.42	0.193	0.493	1.12	-0.349	-0.821
ATATGGAGGTTAGCTGGGGTCATTCAGACTAGGC	4.32	4.94	3.85	2.22	6.26	5.44	3.66	5.52
CCTTACGGGTCAAGGTAATAGCACGGGTGGTACG	2.82	4.6	4.42	0.648	4.79	2.66	0.382	0.423
TCGAGTAGGTTACGGGGGCATTAAGGGATGAAGA	1.91	3.09	2.32	1.61	2.56	2.83	0.949	2.81
TCATATAGGTTAAAGGTGAAAGTCGGTGTGGTAA	2.56	3.92	1.76	1.94	5.99	2.62	0.942	0.81
GACACAGGGTCAGCTAGAGGCCAGAGTATGGAAA	3.17	6.46	4.41	1.3	4.1	3.1	-0.0446	0.591
CGAACTAGGTCAATGGACAGTGAAAGGCGACGTA	2.45	3.17	4.17	1.14	2.14	1.93	-0.00999	0.0508
ATATGTAGGTGAGGGTCATTCAGAAAGTAGGGAA	3.13	3.24	3.06	1.67	3.67	2.56	1.31	2.76
